In PubChem BioAssay (Tox21):
“And” between values parts separate entries of the source, which are not always exact repeats. Identical values can stand only once. Results filed as inconclusive are left out. Where a call stands in place of a potency, no number is given. Some structures have more than one record in an assay (separate samples or runs), and their calls can disagree. The source made the active and inactive calls. Calls follow the shape of the dose curve; as a rule, active = well fitted activation curve with a large enough effect in the repeat runs; inconclusive = weak or mixed curves; inactive = flat fitted curve, though single readings scatter. Residues, ends and D or L forms follow the SMILES beside them.

test: A CellTox Green Cytotoxicity Assay to monitor cytotoxicity in HepG2 cells - 24 hour (AID 1224878); settings: CellTox Green fluorescence; series mostly up to 76.8 µM; also: nearly all actives have a fitted effect of over 45% in size
From the text: National Center for Advancing Translational Sciences [NCATS]
NIH Chemical Genomics Center [NCGC]
U.S. Environmental Protection Agency [EPA]
National Institutes of Environmental Health Sciences [NIEHS]
National Toxicology Program [NTP]
Cell-based models are critical for drug discovery. Determining the natural cytotoxic effects resulting from test compounds is an essential research activity. A CellTox Green Cytotoxicity Assay to monitor cytotoxicity in real time of continues cell culture during 40 hours of the compound treatment was used to screen Tox21 10K library compounds in HepG2 cells. CellTox Green Cytotoxicity Assay is a nonlytic, homogeneous, biofluorescent method to measure cytotoxicity in cell culture after experimental manipulation. The assay system uses a proprietary asymmetric cyanine dye that is excluded from viable cells but preferentially stains the dead cell's DNA. […] Viable cells produce no appreciable increases in fluorescence. Therefore, the fluorescence signal produced by the binding interaction with dead cell DNA is proportional to cytotoxicity.
The mixture of HepG2 cell suspension and reagents were dispensed at 600cells/6 ul/well in 1536-well tissue culture treated black solid bottom plates using a Multidrop dispenser. After the assay plates were incubated at a 37 C/5% CO2 incubator for 5 hours, 23 nL of compounds dissolved in DMSO, positive and negative controls was transferred to the assay plate by a pintool work station. The plates were incubated at 37 C for 40 hours. The fluorescence intensity were measured at 0h, 8h, 16h, 24h, 32h and 40h time points using ViewLux plate reader during compound treatment.
Potency is read from the fitted curve at half-maximal effect.

For NC(N)=O, which Potency is on record?
Its Potency is “inactive”.

With Nc1ccc(S(=O)(=O)c2ccc(N)cc2)cc1 as the molecule, how does the Potency read?
The Potency was “inactive”.

Which Potency does the source give for CCCCOC(=O)CC(CC(=O)OCCCC)(OC(C)=O)C(=O)OCCCC here?
Its Potency is “inactive”.

Which Potency does the source give for O=S(=O)(O)c1ccc2cc(O)ccc2c1 here?
Its Potency is “inactive”.

With CC(=O)OCC(COC(C)=O)OC(C)=O as the molecule, how does the Potency read?
The Potency was “inactive”.

For C1N2CN3CN1CN(C2)C3, which Potency is on record?
The Potency was “inactive”.

With NS(=O)(=O)c1cc(C(=O)O)c(NCc2ccco2)cc1Cl as the molecule, how does the Potency read?
Its Potency is 17.4 µM (active) and inactive.

With CCCN(CCC)S(=O)(=O)c1ccc(C(=O)O)cc1 as the molecule, how does the Potency read?
Its Potency is “inactive”.

For CC(O)C(=O)O (stereo not given), which Potency is on record?
The Potency was “inactive”.

With CC1(C)[C@@H]2CC[C@@]1(C)C(=O)C2 as the molecule, how does the Potency read?
Its Potency is “inactive”.

Which Potency does the source give for CC(=O)Nc1nnc(S(N)(=O)=O)s1 here?
The Potency was “inactive”.

Which Potency does the source give for CC(=O)NS(=O)(=O)c1ccc(N)cc1 here?
Its Potency is “inactive”.

With OCCc1ccccc1 as the molecule, how does the Potency read?
The Potency was “inactive”.

Which Potency does the source give for O=C(O)CCCCCCCC(=O)O here?
The Potency was “inactive”.

Which Potency does the source give for COC(=O)[C@H](Cc1ccccc1)NC(=O)[C@@H](N)CC(=O)O (H-Asp-Phe-OMe) here?
Its Potency is “inactive”.

For Nc1ccc(C(=O)O)cc1, which Potency is on record?
The Potency was “inactive”.

For O=C(O)c1cccnc1, which Potency is on record?
The Potency was “inactive”.

With O=C(c1ccccc1)C(O)c1ccccc1 (stereo not given) as the molecule, how does the Potency read?
Its Potency is “inactive”.

For O=C(O)CS, which Potency is on record?
The Potency was “inactive”.

With Nc1ccc(S(=O)(=O)Nc2nccs2)cc1 as the molecule, how does the Potency read?
Its Potency is “inactive and 43.6 µM (active)”.

Which Potency does the source give for OC(Cn1cncn1)(Cn1cncn1)c1ccc(F)cc1F here?
Its Potency is “inactive”.

Which Potency does the source give for C[C@]12C=CC(=O)C=C1CC[C@@H]1[C@@H]2[C@@H](O)C[C@@]2(C)[C@H]1CC[C@]2(O)C(=O)CO here?
Its Potency is “inactive”.

With Cc1cc(=O)n(-c2ccccc2)n1C as the molecule, how does the Potency read?
The Potency was “inactive”.

Which Potency does the source give for Cc1ccc(S(=O)(=O)NC(=O)NN2CCCCCC2)cc1 here?
The Potency was “inactive”.

Which Potency does the source give for O=C(c1ccccc1)c1ccccc1 here?
The Potency was “inactive”.

For O=C(O)/C=C\C(=O)O, which Potency is on record?
The Potency was “inactive”.

For CCCCC1C(=O)N(c2ccccc2)N(c2ccccc2)C1=O, which Potency is on record?
Its Potency is “inactive”.

With CC(C)(Oc1ccc(C2CC2(Cl)Cl)cc1)C(=O)O (stereo not given) as the molecule, how does the Potency read?
The Potency was “inactive”.

For Cn1c(=O)c2[nH]cnc2n(C)c1=O, which Potency is on record?
The Potency was “inactive”.

Which Potency does the source give for CC(O)CN(CCN(CC(C)O)CC(C)O)CC(C)O (stereo not given) here?
Its Potency is “inactive”.

Which Potency does the source give for O=C(O)c1cc(N=Nc2ccc(S(=O)(=O)Nc3ccccn3)cc2)ccc1O here?
Its Potency is “inactive”.

Which Potency does the source give for N=C(N)c1ccc(OCCCCCOc2ccc(C(=N)N)cc2)cc1 here?
The Potency was “inactive”.

Which Potency does the source give for CCC1(c2ccccc2)C(=O)NCNC1=O here?
Its Potency is “inactive”.

Which Potency does the source give for NNC(=O)c1ccncc1 here?
The Potency was “inactive”.

With C/C=C/c1ccc(OC)cc1 as the molecule, how does the Potency read?
The Potency was “inactive”.

For CCOc1ccc(NC(=O)CC(C)O)cc1 (stereo not given), which Potency is on record?
Its Potency is “inactive”.

With Cc1ccccc1C(OCCN(C)C)c1ccccc1 (stereo not given) as the molecule, how does the Potency read?
The Potency was “inactive”.

For CCCCC(CC)COC(=O)/C=C/c1ccc(OC)cc1 (stereo not given), which Potency is on record?
The Potency was “inactive”.

For O=C(C1CCCCC1)N1CC(=O)N2CCc3ccccc3C2C1 (stereo not given), which Potency is on record?
Its Potency is “inactive”.

With O=C1CN(/N=C/c2ccc([N+](=O)[O-])o2)C(=O)N1 as the molecule, how does the Potency read?
Its Potency is “inactive”.
